Source: PubChem BioAssay AID588 (National Center for Advancing Translational Sciences (NCATS), 2007)
In all, about 59,000 compounds went through this assay and about 25 (0.04%) were called active. The rule behind the calls is not given here. The sample as a whole holds a higher share of actives than the screen did.

Assay: qHTS Assay for Spectroscopic Profiling in Resorufin Spectral Region
Settings: Compound fluorescence, resorufin region 547/598 nm, buffer
Text: NIH Molecular Libraries Screening Centers Network [MLSCN] NIH Chemical Genomics Center [NCGC] […] Occasionally, the artifactual effect may originate from the compound#s own spectral or other biophysical properties which generally tend to track its assay concentration. Pre-screening/profiling the library with respect to the compounds# spectral properties should help one exclude false positives early on. While the most informative fluorescent profiling data set is obtained by performing a full excitation and emission scan of each well by using a monochromator-based plate reader, such an approach is practical only on a very limited scale as scanning each well requires long time. An alternative approach, applied here, is to perform plate reader scans using selected excitation and emission wavelength pairs to generate a multidimensional relational database that correlates compound concentration and the respective relative fluorescence intensity at a given wavelength set. A standard curve of resorufin present on each plate as six-point concentration series, was used to compute a normalized fluorescence response, termed dye-equivalent concentration, for each compound at each concentration.
NCGC Assay Protocol Summary: Buffer: 100 mM Tris buffer, pH 8.0 Dye standard plate: The wells in columns 1 through 4 of a Kalypsys polypropylene 1536-well compound plate were filled with standard solutions of fluorophore corresponding to the spectral region of interest. Solutions of resorufin were placed in the following wells: M1, N1: 3 mM, M2, N2: 300 uM, M3, N3: 30 uM, M4, N4: zero (DMSO), O1, P1: 3 uM, O2, P2: […], O3, P3: 300 nM, O4, P4: zero (DMSO). Assay Steps: Six uL of buffer were dispensed to 1536-well Greiner black plates. Compounds and dye standards (23 nL) were transferred via Kalypsys PinTool. The plates were incubated for 15 min at room temperature, and then read on ViewLux (Perkin-Elmer) High-throughput CCD imager using 547 nm and 598 nm excitation and emission filter set. Keywords: NIH Roadmap, MLSCN, MLI, MLSMR, qHTS, NCGC, Resorufin, Fluorescent Profiling.

Max dye-equivalent concentration, inactive:
c1ccc2c(Nc3ccncc3)nc(-c3ccc4c(c3)OCO4)nc2c1
O=C(Nc1ccccc1)c1cccnc1Nc1ccccc1
C[C@H]1O[C@@H](CC(=O)O)Cc2c1c(O)c1c(O)cc(-c3cc(=O)c4c(=O)c5c(c(=O)c=4c3=O)C[C@H](CC(=O)O)O[C@@H]5C)c(O)c1c2O
CC(C)(CNCC(O)c1ccccc1)N1CCOCC1 (stereo unspecified)
COCCNC(=O)c1snc2ccc(Cl)cc12
CCOc1ccc(C(C)C)cc1S(=O)(=O)n1nc(C)cc1C
Cc1ccccc1N1CCN(S(=O)(=O)C[C@@]23CC[C@H](C[C@H]2NC(=O)[C@@H](N)CCS(C)(=O)=O)C3(C)C)CC1
Cc1ccc(CNC(=O)CN2CCN(Cc3ccc(Cl)cc3)C2=O)cc1
COCCNc1ccnc(-c2cccc(NS(C)(=O)=O)c2)n1
O=C(Cn1c(=S)nc2ccccn21)N1CCc2ccccc2C1
Cc1cc(C)c2[nH]c(=O)c(C(c3nnnn3Cc3ccc4c(c3)OCO4)N3CCCC3)cc2c1 (stereo unspecified)
CCC(C(=O)N1CCOCC1)n1c(C(=O)OC)cc2occc21 (stereo unspecified)
CCOC(=O)N1CCC(Nc2c(NCCCN3CCN(c4ccc(OC)cc4)CC3)c(=O)c2=O)CC1
Cn1c(SCC(=O)OC2CCCCC2)nnc1-c1ccc(S(=O)(=O)N2CCCC2)cc1
O=c1[nH]c(=O)n([C@H]2C[C@H](O)[C@H](CO)O2)cc1Br
COCCn1c(=O)c(-c2ccc(OC)cc2)nc2cnc(Oc3cccc(Cl)c3)nc21
Nc1ccc2[nH]cc(CCC(=O)O)c2c1
Cc1ccc(S(=O)(=O)NCCN2CCOCC2)cc1C
O=C(CN1CCOCC1)Nc1ccc(NC(=O)CN2CCOCC2)c(Cl)c1
C[C@@H]1C[C@H]2[C@@H]3C[C@H](F)C4=CC(=O)C=C[C@@]4(C)[C@]3(F)[C@H](O)C[C@]2(C)[C@@]1(O)C(=O)CO
COc1ccc(-n2ncc3c(N4CCc5ccccc54)ncnc32)cc1
COc1ccc(CCNC(=O)c2ccc3c(c2)NC(=O)C(N2CCOCC2)S3)cc1OC (stereo unspecified)
CCN(CC(=O)NC(C)C)C(=O)CCNC(=O)c1ccc(Cl)cc1
Nc1nc2c(ncn2[C@H]2CC[C@@H](CO)O2)c(=O)n1C(=O)c1ccccc1
COc1ccc(O)c(C(=O)c2cnc3onc(C(C)C)c3c2)c1
COc1cccc(OCC(O)CN2CCN(CCO)CC2)c1 (stereo unspecified)
